Laboratory results taken from PubChem BioAssay (NCI).
Values joined by “and” are separate entries in the source; they are usually repeats but may differ in a detail not shown here. Equal entries are not always repeated. This is part of a sample that, as a whole, favours compounds with a hit. Of some 79,000 tested, about 15% had one in any assay. No stated cut-off is given here; in the data, active means growth inhibition above about 70%; inactive means the rest.

What was measured:
[1] = NCI Yeast Anticancer Drug Screen. Data for the rad50 strain (AID 155);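 further: 0% = growth of vehicle-only cultures of the same strain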; conditions: S. cerevisiae rad50 strain growth inhibition, hits give high values; at 50.0 µM unless noted
In short: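 Cells are treated with compound, grown, and their growth is then scored against vehicle-only cultures of the same repair-deficient yeast strain.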

[2] = NCI Yeast Anticancer Drug Screen. Data for the mec2-1 strain (AID 157); conditions: S. cerevisiae mec2-1 strain, hits give high values; at 50.0 µM unless noted
In short: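 mec2-1 yeast strain, carrying an alteration in DNA damage repair or cell cycle control, was exposed to compounds; growth inhibition was measured relative to vehicle-treated controls.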

[3] = NCI Yeast Anticancer Drug Screen. Data for the sgs1 mgt1 strain (AID 161);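 further: 0% = growth of cultures given vehicle only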; conditions: S. cerevisiae sgs1 mgt1 strain, hits give high values; at 50.0 µM unless noted
In short: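 This yeast growth screen uses a strain with defined DNA-repair lesions; compound-treated growth is compared with vehicle-treated growth.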

[4] = NCI Yeast Anticancer Drug Screen. Data for the cln2 rad14 strain (AID 165);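 further: 0% = growth equal to vehicle treated cultures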; conditions: S. cerevisiae cln2 rad14 strain, hits give high values; at 50.0 µM unless noted
In short: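 Yeast carrying cln2 and rad14 alterations (cell cycle control and DNA damage repair) were exposed to compounds. Growth inhibition was measured against vehicle-treated controls.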

[5] = NCI Yeast Anticancer Drug Screen. Data for the bub3 strain (AID 167); conditions: S. cerevisiae bub3 mutant strain, hits give high values; at 50.0 µM unless noted
In short: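 Part of a panel of yeast mutants defective in DNA damage repair or cell cycle regulation. Each strain is grown with compound, and inhibition is calculated relative to solvent-treated cultures.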

[6] = NCI Yeast Anticancer Drug Screen. Data for the mlh1 rad18 strain (AID 175); conditions: S. cerevisiae mlh1 rad18 strain growth inhibition, hits give high values; at 50.0 µM unless noted
In short: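 Growth inhibition of the yeast strain was measured after compound exposure and expressed relative to vehicle-treated controls. The strain carries defined defects in DNA damage repair.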

Measured: growth inhibition

C=C1C(=O)OC2/C=C(\C)C(O)/C=C\C(C)(O)CC(OC(=O)/C(C)=C/C)C12 (stereo not given)
inactive: [1] -18% | [2] -37.6% | [3] -3.15% | [4] -2% | [5] -34.8% | [6] -26.8%

CCCCCCCC(=O)Nc1cccc(O)c1
inactive: [1] 4.8% | [2] -6.95% | [3] -11.7% | [4] -34.9% | [5] -6.3% | [6] -6.15%

CSC1N=CNc2c1sc(=S)n2-c1ccccc1 (stereo not given)
inactive: [1] -20.8% | [2] 7.75% | [3] 15.9% | [4] -3.9% | [5] -2.85% | [6] -1.85%

CCOC(=O)c1ccc(NC(=S)Nc2ncccc2C)cc1
inactive: [1] 15.8% | [2] 11.4% | [3] 42.5% | [4] -3.3% | [5] 34.3% | [6] 21.2%

Nc1[nH]c(=O)[nH]c(=O)c1[N+](=O)[O-]
inactive: [1] 5.4% | [2] -6.8% | [3] -7.1% | [4] -8.5% | [5] -9.35% | [6] -3.15%

C/C(=C\CNc1ncnc2c1ncn2CCC#N)CO
inactive: [1] -17% | [2] 13.2% | [3] -33.2% | [4] 1.5% | [5] 14.8% | [6] -15.9%

OCC1OC(O)C(O)C(O)C1O (stereo not given)
inactive: [1] 5.05% and 8.6% | [2] 1.75% and 15.1% | [3] -0.95% and -5.85% | [4] -19.4% and 16.8% | [5] -4.1% and 2.1% | [6] 3.1% and 14.4%

Cc1ccc(S(=O)(=O)n2cc(C#N)c(C#N)c2)cc1
inactive: [1] -10.8% | [2] 2.25% | [3] 10.8% | [4] -28.6% | [5] 16.3% | [6] 7.15%

CCOC(=O)C(=O)C(NC(=O)Cc1ccccc1)C(=O)OCC (stereo not given)
inactive: [1] 27.2% | [2] -8.55% | [3] 1.85% | [4] -15.8% | [5] -0.25% | [6] 17.1%

O=C(O)C(Cc1cccs1)C(=O)O
inactive: [1] -12.8% | [2] 0.6% | [3] -15.2% | [4] 41.5% | [5] -18.6% | [6] -4.25%

Cc1ccc(S(=O)(=O)OCCOCCOS(=O)(=O)c2ccc(C)cc2)cc1
inactive: [1] 30.8% | [2] -0.4% | [3] 2.25% | [4] 4% | [5] 18.9% | [6] 17.8%

CC1(c2ccccc2)CC/C(=C/c2ccccc2)C1=O (stereo not given)
inactive: [1] -5.4% | [2] 10.1% | [3] 25.9% | [4] -43.5% | [5] 33.3% | [6] 18.3%

C=C1C(=O)O[C@@H]2C[C@@]3(C)[C@H](O)CCC(=C)[C@@H]3C[C@H]12
inactive: [1] -4.65% | [2] 25.1% | [3] 3.95% | [4] 17.1% | [5] 19.6% | [6] 5.5%

CC(=O)Cc1cc(-c2cc(CC(C)=O)nc(N)n2)nc(N)n1
inactive: [1] 1.85% | [2] 13.3% | [3] 12.7% | [4] 15.2% | [5] 1% | [6] 20.4%

Cc1cc(C(C)(C)C)cc(CNC2CCCCC2)c1O
inactive: [1] -4.35% | [2] -27.4% | [3] -25.4% | [4] -18% | [5] -35.2% | [6] 10.2%

CO[C@H]1C[C@H](n2cc(C)c(=O)[nH]c2=O)O[C@@H]1CO
inactive: [1] -6.55% | [2] -9.75% | [3] -39.9% | [4] -10.7% | [5] -9.3% | [6] -25.8%

ONc1ccc2c(c1)C1C(C3C2C2(Cl)C(Cl)=C(Cl)C3(Cl)C2(Cl)Cl)C2(Cl)C(Cl)=C(Cl)C1(Cl)C2(Cl)Cl (stereo not given)
inactive: [1] 35.8% | [2] 13.6% | [3] 7.55% | [4] 19.6% | [5] 24.9% | [6] 24.6%

CN(CCOC(=O)Nc1ccccc1)N=O
inactive: [1] 9.35% | [2] -9.35% | [3] 0.75% | [4] -15.4% | [5] 7.7% | [6] -3%

CC(C)(C)C1C=C(Sc2ccccc2)C(=O)O1 (stereo not given)
inactive: [1] 28.8% | [2] 7.3% | [3] 6.25% | [4] 1.8% | [5] 61.2% | [6] 30.1%

O=C(Cc1ccc([N+](=O)[O-])cc1)Nc1cccc(O)c1
inactive: [1] -4.85% | [2] 29.2% | [3] -4.9% | [4] -13.5% | [5] 47.4% | [6] 14.8%
